# Results taken from PubChem BioAssay AID1240 (Sanford-Burnham Center for Chemical Genomics, 2008).
# The whole screen tested about 50,000 compounds, of which about 800 (1.6%) showed an effect of 50% or more. The entries come from a sample that favours strong results as a whole.
# Molecular target: Bcl-2-like protein 10 (Homo sapiens) (UniProt Q9HD36)
# Assay: Phenotype converters, Bcl-B/TR3 peptide binding displacement, primary biochemical FP (AID 1240);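 further: 0% = Bcl-B with tracer peptide and DMSO and 100% = tracer peptide lacking Bcl-B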
# Conditions: GST-Bcl-B / FITC-TR3 peptide fluorescence polarization; stronger effect = higher value; compound at 3.75 mg/L
# Chain of Bcl-2-like protein 10 (Homo sapiens) (Q9HD36 whole entry, looked up): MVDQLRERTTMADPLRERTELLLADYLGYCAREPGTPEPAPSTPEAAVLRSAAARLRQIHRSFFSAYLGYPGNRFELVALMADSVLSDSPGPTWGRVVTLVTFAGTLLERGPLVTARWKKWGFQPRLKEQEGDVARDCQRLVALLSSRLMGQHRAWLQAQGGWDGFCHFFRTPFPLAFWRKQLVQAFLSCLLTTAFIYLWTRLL
row,SMILES,displacement [%]
1,CCCOc1ccc(Cl)cc1/C=C(/C#N)c1nc2ccc(C)cc2[nH]1,15.5
2,Cc1cccc(/C=C2/SC(=S)N(Cc3ccccc3)C2=O)c1,13.4
3,Cc1ccc(/C(O)=C2\C(=O)C(=O)N(c3nncs3)C2c2cccc(Cl)c2)cc1 (stereo not drawn),12.7
4,CN(C)/C=C1\C=C2C(=O)c3ccccc3N2C1=O,162
5,COc1ccc(-n2c(O)c(C=NCc3ccc(F)cc3)c(=O)[nH]c2=O)cc1,12.4
6,Cc1ccc(N2C(=O)c3ccc(C(=O)O)cc3C2=O)nc1,-10.6
7,CCN1C(=O)/C(=C\c2cccc(OCCOc3cccc(OC)c3)c2)SC1=S,3.4
8,O=C(c1cccc(F)c1)N1CCN(C(=O)c2cccc(Cl)c2)CC1,-18.6
9,CCSc1nnc2c(n1)OC(c1ccc(OCc3ccccc3)cc1)Nc1ccccc1-2 (stereo not drawn),120
10,COc1ccc(/C=C2\C=C(c3ccc(Cl)cc3)OC2=O)cc1[N+](=O)[O-],36.4
11,Cc1occc1C(=O)N/N=C/c1ccccc1,4.2
12,O=C(Nc1ccc(S(=O)(=O)N2CCc3ccccc32)cc1)c1ccc(-c2ccccc2)cc1,89.5
13,CCC(=O)N1CCN(c2nc3ccc([N+](=O)[O-])cc3s2)CC1,-8.8
14,CCCCN(CC)c1cnn(-c2ccccc2)c(=O)c1N,10.6
15,COc1cc2ccccc2cc1C(=O)Nc1cccc(-c2nc3cc(C)cc(C)c3o2)c1C,26.5
16,CCc1ccccc1NC(=O)/C(C#N)=C/c1cn(CC(=O)Nc2ccccc2)c2ccccc12,-26.1
17,COc1ccc(C(=O)N=Nc2c(O)[nH]c3c(C)cc(Br)cc23)cc1,3
18,CCOC(=O)C1=C(C)N=c2s/c(=C\C=C\c3ccccc3)c(=O)n2C1c1ccc(OC(C)=O)cc1 (stereo not drawn),16.9
19,CCCCOc1cccc(NC(=O)c2cccc([N+](=O)[O-])c2C)c1,5
20,Cc1onc(-c2ccccc2Cl)c1C(=O)Nc1sc(C)c(C)c1C#N,13.6
21,O=C1NC(=Nc2cccnc2)S/C1=C\c1ccc(Br)cc1,12.1
22,COC(=O)C1=C(C)N(Cc2ccccc2)C(=O)/C1=C\c1cccc([N+](=O)[O-])c1,2.4
23,O/N=C/c1cn(-c2ccccc2)nc1-c1ccccc1,10
24,CCN(CC)CCNC(=O)c1ccc(Cl)c(Cl)c1,-5.2
25,Cc1cc(NS(=O)(=O)c2ccc(NC(=O)C(Cl)(Cl)Cl)cc2)nc(C)n1,1.3
26,CCOc1ccc(NC2=C(Cl)C(=O)N(c3cccc(Cl)c3Cl)C2=O)cc1,16.3

row,SMILES,displacement [%]
1,CCOc1cccc(/C=C2/SC(=S)NC2=O)c1O,5.7
2,O=C1c2cccc3cccc(c23)C(=O)N1Nc1ccc([N+](=O)[O-])cc1,3.8
3,O=CN1CCN(c2nc(-c3ccccc3)c3cc(Cl)ccc3n2)CC1,113
4,Cc1ccc(S(=O)(=O)N2CCCCCC2)cc1,-12.9
5,CCOC(=O)N1CCN(S(=O)(=O)c2ccc(C)cc2)C1,10.6
6,O=C(Cn1cc(/C=C2/C(=O)NC(=S)N(c3ccccc3)C2=O)c2ccccc21)Nc1ccccc1,143
7,O=C(/C=C/c1ccc(-c2ccccc2[N+](=O)[O-])o1)Nc1cccnc1,73.1
8,O=C(Nc1ccc(F)c(Cl)c1)c1cc([N+](=O)[O-])ccc1Cl,-10.3
9,Cc1ccc2nc(-c3ccc(NC(=O)c4ccccc4-c4ccccc4C(=O)O)cc3)sc2c1,7.9
10,CCC(C)(C)C1CCc2c(sc(NC(=O)c3cnccn3)c2C(=O)OC)C1 (stereo not drawn),6.1
11,COc1ccc(/C=C2/C=C(c3ccc(OC)c(OC)c3)OC2=O)cc1OC,189
12,Cc1ccc(S(=O)(=O)Nc2ccccc2C(=O)Nc2ccccc2)cc1,9.6
13,Cc1ccc(S(=O)(=O)Oc2ccc(/C=C3/SC(=S)N(C)C3=O)cc2)cc1,-3.3
14,c1ccc(CCSc2nc3ccccc3[nH]2)cc1,6.2
15,Cc1ccc(N2C(=O)/C(=C/c3cc(C)n(C)c3C)C(=O)NC2=S)cc1,97
16,CC1(C)CC(=O)C2=C(C1)c1c(ccc3ccccc13)NC2c1cccs1 (stereo not drawn),7.2
17,COc1cccc(-n2c(O)c(/C=C3\C=c4ccccc4=N3)c(=O)[nH]c2=O)c1,-0.4
18,CCOc1cccc(C(=O)Nc2ccc(C(=O)Nc3cccc(-c4nc5ccccc5o4)c3)cc2)c1,0.7
19,Cc1ccc(C(=O)/C=C/Nc2cccc(O)c2)cc1,-0.4
20,COc1ccc(C(=O)Nc2sc3c(c2C#N)CCCCC3)cc1,-3.4
21,O=C(COc1ccc([N+](=O)[O-])cc1)Nc1ccc2nn(-c3ccc(F)cc3)nc2c1,9
22,O=C1c2cccc3cccc(c23)C(=O)N1/N=C/c1ccco1,25.1
23,CCOC(=O)C1=C(C)N=c2s/c(=C\C=C\c3ccco3)c(=O)n2C1c1ccc(OC)cc1 (stereo not drawn),63.9
24,Cc1cccc(NC(=O)C2C(c3ccccc3)=C2c2ccccc2)c1C,5.5
25,Cc1ccc2nc(/C(C#N)=C\c3cc(Br)ccc3OC(C)C)[nH]c2c1,13.1
26,COC(=O)C1=NN(C(C)=O)C(O)(c2ccccc2)C1 (stereo not drawn),2.1

row,SMILES,displacement [%]
1,CC1CCCCN1C(=O)c1cc2nc(-c3cccs3)cc(C(F)(F)F)n2n1 (stereo not drawn),18.3
2,COC(=O)c1ccc(N2C(=O)c3cccc([N+](=O)[O-])c3C2=O)cc1,-0.7
3,CN(C)/C=C1\N=C(c2ccccc2Br)OC1=O,-1.7
4,COc1ccc(OCCOCCN2CCC(C)CC2)cc1,-9.4
5,O=C(CCN1C(=O)/C(=C\c2cccs2)SC1=S)Nc1nccs1,120
6,O=C(/C=C\Nc1ccc([N+](=O)[O-])cc1Br)c1ccc2c(c1)OCO2,3
7,N#C/C(=C\c1cccs1)c1nc2ccccc2s1,-12.5
8,Cc1ccc(NC(=O)COC(=O)c2ccn(C)n2)cc1,13.5
9,CCOC(=O)COc1ccc2cc(-c3nc4ccccc4[nH]3)c(=O)oc2c1,7.3
10,COc1ccc(C)cc1NC(=O)COc1ccc(Br)cc1C,7.7
11,O/N=C\c1ccc(-c2ccc(Cl)c(Cl)c2)o1,-7.3
12,COc1ccc([N+](=O)[O-])cc1-c1ccc(/C=C2\C(=O)NC(=O)N(c3ccc(Cl)cc3)C2=O)o1,25.1
13,CCCOc1ccc(N2C(=O)CC(NCc3cccnc3)C2=O)cc1 (stereo not drawn),1.7
14,CCC(=NCc1ccccc1)c1c(C(F)(F)F)[nH]n(-c2nc3ccccc3s2)c1=O,-13.5
15,Fc1ccccc1-c1nc(-c2ccc(Br)cc2)no1,4.3
16,CN(C)/C=C1/C=C(c2ccccc2)OC1=O,-11.5
17,O=C(Nc1ccc2oc(-c3ccncc3)nc2c1)c1cccnc1,61.6
18,Cc1ccc(/C=C(/C#N)C(=O)Nc2cccc(Br)c2)o1,-37.3
19,CCCc1c(C)nc2c(Cl)cccc2c1SCC(=O)O,-1.7
20,CCOC(=O)c1c(NC(=O)CC2Nc3ccccc3NC2=O)sc2c1CCCC2 (stereo not drawn),130
21,Cc1ccc(N2C(=O)NC(=O)/C(=C\c3ccc(N(C)C)o3)C2=O)cc1,-134
22,COc1ccccc1/C=C1\SC(=S)N(c2c(C)n(C)n(-c3ccccc3)c2=O)C1=O,1.2
23,O=C(c1ccccc1)N1CCN(c2nc(-c3ccccc3)c3cc(Cl)ccc3n2)CC1,10.6
24,CC1=C(C(=O)Nc2ccc(C)cc2)C(c2ccc([N+](=O)[O-])cc2)NC(=O)N1 (stereo not drawn),-3.6
25,O=C(CCCN1C(=O)/C(=C\c2cccs2)SC1=S)Nc1nccs1,114
26,CCCCOC(=O)c1cccc(NC(=O)c2cc3ccccc3oc2=O)c1,1.7

row,SMILES,displacement [%]
1,O=C(Nc1ccccc1Br)C1CC(=O)N(c2ccccc2)C1 (stereo not drawn),77.5
2,Cc1ccccc1C(=O)Nc1cccc(NC(=O)c2ccc(-c3cccc(Cl)c3)o2)c1,0.6
3,Cc1ccc(N=Cc2c(O)n(-c3ccccc3)c(=O)[nH]c2=O)cc1,-5.6
4,C/C(O)=C/c1nc2ccc([N+](=O)[O-])cc2nc1/C=C(/C)O,17.3
5,Cc1ccc(-c2nnc3s/c(=C\c4ccccc4Cl)c(=O)n23)cc1,30.3
6,COc1cc(/C=c2/sc3nc4ccccc4n3c2=O)ccc1OCc1nn[nH]n1,5.2
7,Cn1c(O)c(N=NC(=O)c2ccccc2NC(=O)c2ccccc2)c2ccccc21,-4
8,CC1CCC2(CC1)C(C#N)=C(SCC(N)=O)NC(=O)C2C#N (stereo not drawn),-7.2
9,COc1ccc(Br)cc1/C=C/C(=O)Nc1ccc(C)cc1[N+](=O)[O-],87.4
10,Cc1cccc([N+](=O)[O-])c1N=Cc1ccc(N(C)C)cc1,-4.5
11,O=C1NC(=O)C(=Cc2cn(CCOc3ccc(Br)cc3)c3ccccc23)C(=O)N1,73.8
12,CN1CCN(CC(=O)N2CCn3c4c(c5cc(C6CCCCC6)ccc53)CCCC42)CC1 (stereo not drawn),60.9
13,O=C1Nc2ccc(Br)c3cccc1c23,15.9
14,Cn1c(/C=C/c2c[nH]c3ccccc23)nc2ccccc2c1=O,108
15,CCOC(=O)C1=C(O)CSC1=Nc1ccc(Cl)cc1,-6.7
16,O=C1CCCCC1Oc1ccc2c(-c3ccccc3)cc(=O)oc2c1 (stereo not drawn),-9.6
17,COc1cc(C=C2C(=O)NC(=O)NC2=O)ccc1OCCOc1ccc(C)cc1,32.2
18,O=C(CN(c1cccc([N+](=O)[O-])c1)S(=O)(=O)c1ccccc1)NCC1CCCO1 (stereo not drawn),-4.4
19,Cc1ccc(/C(O)=C/c2nc3ccccc3[nH]c2=O)o1,130
20,CCOc1ccc(/C=C/C(=O)c2ccc(F)cc2)cc1,-0.4
21,Cc1ccc(OCCNc2cc(Cl)ccc2[N+](=O)[O-])cc1C,0.6
22,O=C(Nc1sc2c(c1C(=O)Nc1ccccn1)CCCCC2)c1ccccc1F,-3
23,O=c1oc2c(CN3CCOCC3)c(O)ccc2cc1-c1nc2ccccc2s1,118
24,CCOc1ccc(N2C(=O)NC(=O)/C(=C\c3ccc(-c4ccccc4C(=O)O)o3)C2=O)cc1,14.1
25,O=C(C1CCCC1)N1CCN(c2ccc(F)cc2)CC1,-0.9
